# Results from PubChem BioAssay (NCATS).
# Records with an inconclusive call do not appear. Where a call stands in place of a potency, no number is given. Calls of active or inactive are those of the source. Calls follow the shape of the dose curve; as a rule, active = well fitted inhibition curve with a large enough effect; inconclusive = small, poorly fitted or top-dose-only effect; inactive = flat fitted curve, though single readings scatter. Peptide text beside a SMILES is read from it.
# Tested on: CRL-7250
# Test: qHTS assay to identify novel small-molecules to repurpose for Merkel cell carcinoma treatment (AID 1296009); also: nearly all actives have a fitted effect of over 60% in size
# Settings: MCC and control cell lines, CellTiter-Glo viability, 72 h; series mostly up to 92 µM
# In short: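 Cells were incubated with compound for 72 hr at 37 degree celsius before CellTiter-Glo addition. Luminescence was normalized with no-cell wells as full cytotoxicity and DMSO as baseline.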
Structure (SMILES),Potency,outcome
O=C(O)c1cccc(C(=O)CCC2OC(n3cnc4c(=O)[nH]cnc43)C(O)C2O)c1 (stereo not given),inactive,–
C=C[C@H]1C(O[C@@H]2O[C@H](CO)[C@@H](O)[C@H](O)[C@H]2O)OC=C2C(=O)N3CCc4c([nH]c5ccccc45)[C@H]3C[C@H]21 (stereo not given in full),inactive,–
CC(C)C1=CC2=CCC3[C@](C)(CCC[C@@]3(C)C(=O)O)C2CC1=O (stereo not given in full),inactive,–
C[C@H](/C=C/[C@@]1(O)[C@H](C)CC(=O)CC1(C)C)O[C@@H]1O[C@H](CO[C@@H]2OC[C@@H](O)[C@H](O)[C@H]2O)[C@@H](O)[C@H](O)[C@H]1O,inactive,–
CC(=O)N[C@@H](Cc1c[nH]c2ccccc12)C(=O)N[C@@H](CCC(=O)O)C(=O)N[C@@H](Cc1cnc[nH]1)C(=O)N[C@@H](CC(=O)O)C(=O)Nc1ccc2c(C(F)(F)F)cc(=O)oc2c1 (HELM PEPTIDE1{[ac].W.E.H.D.[O=c1cc(C(F)(F)F)c2ccc(N[*:1])cc2o1]}$$$$V2.0),inactive,–
CCOC(=O)CSc1nc2c(sc3ccccc32)c(=O)n1CCCN1CCCC1,inactive,–
CCC(O)(C(=O)OCc1ccccc1NC(=O)CCC(=O)O)C(C)O (stereo not given),inactive,–
On1ncc(C2CCNCC2)c1-c1cccc(-c2ccccc2)c1,inactive,–
CC1[C@@H](O)[C@@H](O)C2[C@]3(C)C(C[C@H]4OC(=O)[C@H](O)[C@]1(O)[C@@]24C)C(C)(O)C[C@H](O)[C@H]3O (stereo not given in full),inactive,–
O=C(/C=C/c1ccc(O)c(O)c1)OC[C@H]1O[C@@H](OC2CCCCC2O)[C@H](O)[C@@H](O)[C@@H]1O (stereo not given in full),inactive,–
COC(=O)C1=CO[C@@H](O[C@@H]2O[C@H](CO)[C@@H](O)[C@H](O)[C@H]2O)[C@@H]2[C@@H](CO)[C@@H](O)C(O)[C@H]12 (stereo not given in full),inactive,–
CC1=C2C(=O)C=C(CO)C2[C@H]2OC(=O)[C@H](C)[C@@H]2[C@@H](OC(=O)Cc2ccc(O)cc2)C1 (stereo not given in full),inactive,–
Cc1occc(=O)c1O[C@@H]1O[C@H](CO[C@@H]2OC[C@](O)(CO)[C@H]2O)[C@@H](O)[C@H](O)[C@H]1O,inactive,–
CC(=O)OCC1OC(O[C@H]2CC[C@@]3(C)C(CC[C@]4(C)C3CC=C3[C@@H]5CC(C)(C)CC[C@]5(C(=O)O)CC[C@]34C)[C@]2(C)CO)C(O)C(O)C1OC1OC(C)C(O)C(OC2OCC(O)C(O)C2O)C1O (stereo not given in full),–,inactive [at 9.27 µM]
CC1CCC2(C(=O)OC3OC(COC4OC(CO)C(O)C(O)C4O)C(O)C(O)C3O)CCC3(C)C(=CCC4C5(C)CCC(O)C(C)(C(=O)O)C5CCC43C)C2C1(C)O (stereo not given),–,inactive [at 9.27 µM]
COc1ccc(S(=O)(=O)Nc2c(C)cc(C)cc2C)cc1,inactive,–
COc1cc(C(O)C(CO)Oc2ccc(CCCO[C@@H]3O[C@@H](C)[C@H](O)[C@@H](O)[C@H]3O)cc2OC)ccc1O (stereo not given in full),inactive,–
CCC[C@@H]1C[C@@H](C(=O)N[C@@H]([C@H]2O[C@H](SC)[C@H](O)[C@@H](O)[C@@H]2O)[C@@H](C)O)N(C)C1,inactive,–
C/C(=C\CCC(C)(C)O)CCO[C@@H]1O[C@H](CO[C@@H]2O[C@@H](C)[C@H](O)[C@@H](O)[C@H]2O)[C@@H](O)[C@H](O)[C@H]1O,inactive,–
C=CC(=O)N1CC(N2CCN(C(=O)CNc3cc(C4CC4)c(Cl)cc3O)CC2)C1,inactive,–

Structure (SMILES),Potency,outcome
Cc1nc2cc(C(=O)NCc3ccccn3)nn2c(C)c1Cc1cccc(Cl)c1,inactive,–
CN1CCCC1Cc1c[nH]c2ccc(CCS(=O)(=O)c3ccccc3)cc12 (stereo not given),inactive,–
C/C(=C\CCC(C)CCO)C(=O)O[C@@H]1[C@@H](O)[C@H](OC2OC=C(C(=O)O)C3CCC(C)(O)C23)O[C@H](CO)[C@H]1O (stereo not given in full),inactive,–
COc1cccc(-n2nc(C(=O)O)cc2-c2ccc(C3CCCCC3)c(Cl)c2)c1,inactive,–
CC1(C)CC2C(O)C3=C(CC(C)(O)C2C1)C(=O)OC3 (stereo not given),inactive,–
C=C(C(=O)O)[C@@H]1CC[C@@]2(C)CC[C@H](O)[C@@]2(C(C)=O)C1,inactive,–
CC1=C(CC(=O)O)c2cc(F)ccc2C1=Cc1ccc(S(C)(=O)=O)cc1,inactive,–
COc1cc(CCc2ccccc2)c(C(=O)O)c2c1CC(C(C)(C)O)O2 (stereo not given),inactive,–
COc1cc(Br)c(S(=O)(=O)Nc2ccc(Cl)c(O[C@@H]3CCN(C)C3)c2)cc1OC,inactive,–
C[C@H]1CCN2C[C@]34C[C@@]5(C(=O)Nc6c5ccc5c6OC=CC(C)(C)O5)C(C)(C)C3C[C@]12C(=O)N4C (stereo not given in full),inactive,–
CC(=O)O[C@@H]1CC2C(/C=C(\C)C(=O)[C@@]3(O)C[C@@H](C)[C@H](OC(=O)c4ccccc4)C3/C=C/1C)C2(C)C (stereo not given in full),inactive,–
COc1ccc(OC)c(C2C(C#N)=C(N)Oc3n[nH]c(-c4ccc5ccccc5c4)c32)c1 (stereo not given),inactive,–
C=C1CC[C@@]2(OC1)O[C@H]1CC3[C@@H]4CC=C5C[C@@H](O)C[C@@H](O[C@@H]6OC[C@H](O)[C@H](O)[C@H]6O[C@@H]6O[C@@H](C)[C@H](O)[C@@H](O)[C@H]6O)[C@]5(C)C4CC[C@]3(C)[C@H]1[C@@H]2C (stereo not given in full),inactive,–
C/C=C(/C)C(=O)O[C@H]1C[C@]2(C)O[C@@H]2[C@@H](OC(C)=O)[C@@]2(C)CC[C@@](O)(C(C)C)[C@H]12,inactive,–
CC(=O)OC1CC(=O)C2(C)C3CC4=C(OC(C)CC4=O)OC3(C)CCC2C1(C)C (stereo not given),inactive,–
CC(O)C/C=C/C=C/C(=O)OC1C=C2COC(=O)C2(O)C2(C)CCCC(C)(C)C12 (stereo not given),inactive,–
C=CC1(C)C=C2C(O)CC3C(C)(C(=O)O)CCCC3(C)C2CC1 (stereo not given),inactive,–
NC1(c2ccc(NC(=O)c3ccnc(-c4cc(C(=O)O)ccn4)c3)cc2)CC1,inactive,–
C=C(C(=O)O)C1CC2=C(C)CCCC2(C)C[C@@H]1O (stereo not given in full),inactive,–
CC1(C)CCC[C@@]2(C)[C@H]1[C@H](O)C=C1COC(=O)[C@@]12O,inactive,–

Structure (SMILES),Potency,outcome
O=c1c2ccccc2nc2n1CCC2O (stereo not given),inactive,–
O=C(Nc1c(-c2cccs2)nc2ccccn12)c1ccc(Cl)cc1,inactive,–
CC1=C2C(=O)C=C(CO[C@@H]3O[C@H](CO)[C@@H](O)[C@H](O)[C@H]3O)[C@@H]2[C@H]2OC(=O)[C@H](C)[C@@H]2[C@@H](O)C1,inactive,–
CC(=O)N[C@H]1[C@H](O[C@H]2CC[C@@]3(C)C(CC[C@]4(C)C3CC=C3C5CC(C)(C)CC[C@]5(C(=O)O)[C@H](O[C@@H]5O[C@H](CO)[C@@H](O)[C@H](O)[C@H]5O)C[C@]34C)C2(C)C)O[C@H](CO[C@@H]2OC[C@H](O)[C@H](O)[C@H]2O[C@@H]2OC[C@@H](O)[C@H](O)[C@H]2O)[C@@H](O)[C@@H]1O (stereo not given in full),–,inactive [at 9.27 µM]
CC12CCC3C(C)(C)C(O)CCC3(C)C1Cc1c(oc(C(=O)O)cc1=O)O2 (stereo not given),inactive,–
CC/C=C\CC1C(=O)C=CC1(CCCCC1CCC(=O)O1)OC(C)=O (stereo not given),inactive,–
OCC(O)C(c1c[nH]c2ccccc12)c1c[nH]c2ccccc12 (stereo not given),inactive,–
CC(C)C1(O[C@@H]2O[C@H](CO)[C@@H](O)[C@H](O)[C@H]2O)CC=C(CO)CC1 (stereo not given in full),inactive,–
COc1ccncc1C(=O)NC(=O)Nc1ccc(-c2ccccc2)c(C(F)(F)F)c1,inactive,–
C=C[C@]1(C)C=C2CCC3C(C)(CCC[C@@]3(C)C(=O)O)C2CC1 (stereo not given in full),inactive,–
CC(C)(C)C1CCN(C(=O)n2ncc(C(O)(c3ccccc3)c3ccccc3)n2)CC1,inactive,–
COC(=O)C1=CO[C@@H](O[C@@H]2O[C@H](CO)[C@@H](O)[C@H](O)[C@H]2O)[C@H]2[C@@H]1[C@H](O)C[C@]2(C)O,inactive,–
O=C(Nc1ccn[nH]1)c1c(F)cccc1F,inactive,–
C/C=C/CCC1Cc2cc(O)c(CCCC)c(O)c2C(=O)O1 (stereo not given),inactive,–
COc1cc([C@@H](O[C@@H]2O[C@H](CO)[C@@H](O)[C@H](O)[C@H]2O)[C@@H]2CO[C@H](c3ccc(O)c(OC)c3)[C@H]2CO)ccc1O,inactive,–
COc1cc(O)c2c(c1)C1(OC2=O)C(C)=CC(=O)C1O (stereo not given),inactive,–
COc1ccc(/C=C/C(N)=O)cc1OC,inactive,–
C[C@@H]1O[C@@H](O[C@H]2[C@H](O[C@H]3[C@H](O[C@H]4CC[C@@]5(C=O)C(CC[C@]6(C)C5CC=C5C7CC(C)(C)C[C@@H](O)[C@]7(C)CC[C@]56C)C4(C)C)O[C@H](C(=O)O)[C@@H](O)[C@@H]3O)OC[C@@H](O)[C@@H]2O)[C@H](O)[C@H](O)[C@H]1O (stereo not given in full),–,inactive [at 9.27 µM]
NC(=O)[C@H]1CCCCc2c1[nH]c1ccc(Cl)cc21,inactive,–
CC(=O)C=C=C1C(C)(C)CC(O[C@@H]2O[C@H](CO)[C@@H](O)[C@H](O)[C@H]2O)CC1(C)O (stereo not given in full),inactive,–
